In PubChem BioAssay (NCI) one finds growth data, which are given here for 14 molecules.

The panel holds about 83,000 compounds, 20% with a hit somewhere; the sample as a whole holds those more often.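 Assay: single dose, 48 h. Readout: percent growth (0 = no net growth; negative = cell death). Active: <10.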 Values without a mark were called inactive. Active and inactive are the calls of the source.

Among the test systems are RPMI-8226 leukemia; OVCAR-8 ovarian; OVCAR-5 ovarian; OVCAR-4 ovarian; SK-OV-3 ovarian; IGROV1 ovarian; OVCAR-3 ovarian; HS 578T breast; NCI/ADR-RES ovarian; T-47D breast.
Common to all, as to experiment: NCI-60 one-dose screen, 48 h (100 = growth as untreated, 0 = no growth, -100 = all killed)
Conditions in all cases: 10 µM

`CC1(C)N=C(N)N=C(N)N1c1ccc(CCc2ccccc2)c(Cl)c1`: the growth in the assay on RPMI-8226 leukemia was 26.2%; in the assay with OVCAR-8 ovarian, 16.8%; in the assay on OVCAR-5 ovarian, 36.3%; in the assay on OVCAR-4 ovarian, 38%; in the assay with SK-OV-3 ovarian, 36.3%; in the assay with IGROV1 ovarian it was 28.1%. The growth in the assay on OVCAR-3 ovarian was 23.7%; in the assay on HS 578T breast, 69.3%; with NCI/ADR-RES ovarian, 104%; in the assay on T-47D breast, 30.3%.
`COc1ccc(-c2ccc3cc(C(=O)Nc4ccc(O)c(C(=O)/C=C/c5cc(OC)c(OC)c(OC)c5)c4)ccc3c2)cc1`: the growth with RPMI-8226 leukemia was 60.2%; in the assay with OVCAR-8 ovarian, 84.9%; with OVCAR-5 ovarian, 108%; with OVCAR-4 ovarian, 94.5%; in the assay with SK-OV-3 ovarian, 109%; with IGROV1 ovarian it was 89.6%. The growth with OVCAR-3 ovarian is 100%; in the assay with HS 578T breast it was 102%; in the assay on NCI/ADR-RES ovarian, 95.4%; in the assay on T-47D breast it was 85.5%.
With `COc1ccc(OC)c(NC(=O)c2sc3nc4c(cc3c2N)C(=O)CCC4)c1`, the growth was 95.8% in the assay on RPMI-8226 leukemia; 96.1% in the assay on OVCAR-8 ovarian; 101% in the assay on OVCAR-5 ovarian; 109% with OVCAR-4 ovarian; 44.7% in the assay on SK-OV-3 ovarian; 96.4% in the assay on IGROV1 ovarian. The growth with OVCAR-3 ovarian is 118%; with HS 578T breast, 96.8%; in the assay with NCI/ADR-RES ovarian, 91%; in the assay with T-47D breast, 93.9%.
`COc1cc(C)ccc1C(=O)c1ccc(C)cc1OC`: the growth in the assay on RPMI-8226 leukemia is 21.9%; in the assay on OVCAR-8 ovarian, 23.9%; in the assay on OVCAR-5 ovarian it was 46.8%; in the assay with OVCAR-4 ovarian it was 63.1%; in the assay with SK-OV-3 ovarian, 17.1%; in the assay with IGROV1 ovarian, 37.2%. For the same molecule, the growth in the assay with OVCAR-3 ovarian was -39.2% (active); in the assay with HS 578T breast, -12.6% (active); in the assay with NCI/ADR-RES ovarian it was -2.71% (active); with T-47D breast, 50.6%.
With `C[C@@H]1C=C2C(=O)O[C@@H]3CC[C@H](C1)[C@]23O`, the growth is 75.8% in the assay with RPMI-8226 leukemia; 78.3% in the assay on OVCAR-8 ovarian; 104% with OVCAR-5 ovarian; 76.5% in the assay with OVCAR-4 ovarian; 105% in the assay with SK-OV-3 ovarian; 42.2% in the assay with IGROV1 ovarian. Further, the growth in the assay on OVCAR-3 ovarian was 66.9%; in the assay with HS 578T breast, 96.4%; with NCI/ADR-RES ovarian, 93.2%; in the assay with T-47D breast, 26.3%.
`COc1cc(-c2nc(-c3nnc(-c4ccc(F)c(Cl)c4)o3)c3ccccn23)cc(OC)c1OC`: the growth in the assay with RPMI-8226 leukemia is 35.3%; in the assay with OVCAR-8 ovarian, -28.2% (active); in the assay with OVCAR-5 ovarian, 67.6%; in the assay with OVCAR-4 ovarian, -40.4% (active); in the assay with SK-OV-3 ovarian, -4.85% (active); in the assay on IGROV1 ovarian, 72.9%. Also, the growth with OVCAR-3 ovarian was 22.3%; in the assay on HS 578T breast, 58.6%; with NCI/ADR-RES ovarian it was 21%; in the assay on T-47D breast it was 30.4%.
On to `COc1ccc(-c2nc3ncccn3c2-c2nnc(-c3ccsc3C)o2)cc1`, for which the growth with RPMI-8226 leukemia is 86.9%; in the assay with OVCAR-8 ovarian it was 25.2%; in the assay with OVCAR-5 ovarian it was 102%; in the assay with OVCAR-4 ovarian it was 25.7%; in the assay with SK-OV-3 ovarian, 54.4%; in the assay on IGROV1 ovarian, 94.7%. Further, the growth was 55.4% in the assay with OVCAR-3 ovarian, 56.4% in the assay on HS 578T breast, 61.1% in the assay on NCI/ADR-RES ovarian and 92.1% in the assay with T-47D breast.
`Cc1ccc(C(=O)Nc2cccc(F)c2)cc1NC(=O)C1(c2ncnc3[nH]ccc23)CC1`: the growth was 83.2% in the assay with RPMI-8226 leukemia; 89.7% with OVCAR-8 ovarian; 83.6% in the assay with OVCAR-5 ovarian; 101% with OVCAR-4 ovarian; 91.1% with SK-OV-3 ovarian; 90.3% in the assay with IGROV1 ovarian. The growth is 103% in the assay on OVCAR-3 ovarian, 74% with HS 578T breast, 92% in the assay with NCI/ADR-RES ovarian and 74.1% in the assay with T-47D breast.
Regarding `O=c1cc(-c2ccccc2)[nH]n1-c1nc2ccccc2[nH]1`, the growth in the assay with RPMI-8226 leukemia is 40.2%; with OVCAR-8 ovarian, 35%; in the assay on OVCAR-5 ovarian it was 98.6%; in the assay with OVCAR-4 ovarian it was 25.3%; in the assay with SK-OV-3 ovarian it was 75.7%; in the assay with IGROV1 ovarian it was 38.9%. Also, the growth is 60.9% in the assay with OVCAR-3 ovarian, 69.5% with HS 578T breast, 29.1% with NCI/ADR-RES ovarian and 62% in the assay on T-47D breast.
With `CCCCCCc1cc(N=Nc2ccc(S(=O)(=O)Nc3cc(C)nc(C)n3)cc2)c(O)cc1O`, the growth in the assay with RPMI-8226 leukemia is 95.5%; with OVCAR-8 ovarian, 99.7%; with OVCAR-5 ovarian, 113%; in the assay on OVCAR-4 ovarian it was 108%; in the assay with SK-OV-3 ovarian, 101%; in the assay on IGROV1 ovarian, 96.2%. In addition, the growth was 109% in the assay with OVCAR-3 ovarian, 110% in the assay on HS 578T breast, 99.9% in the assay on NCI/ADR-RES ovarian and 93.9% in the assay with T-47D breast.
On to `O=C(CCCCC[P+](c1ccccc1)(c1ccccc1)c1ccccc1)NC(COC(=O)C(Cl)Cl)(COC(=O)C(Cl)Cl)COC(=O)C(Cl)Cl`, for which the growth with RPMI-8226 leukemia is 83.3%; in the assay with OVCAR-8 ovarian, 95%; with OVCAR-5 ovarian it was 98.6%; in the assay on OVCAR-4 ovarian it was 100%; with SK-OV-3 ovarian it was 94.3%; in the assay with IGROV1 ovarian it was 100%. Moreover, the growth with OVCAR-3 ovarian is 103%; in the assay with HS 578T breast, 110%; in the assay with NCI/ADR-RES ovarian, 114%; in the assay with T-47D breast, 90.8%.
Turning to `O=C(c1cccs1)c1ccccc1Cc1ccccc1`, the growth is 100% with RPMI-8226 leukemia; 99% in the assay on OVCAR-8 ovarian; 124% in the assay with OVCAR-5 ovarian; 96.9% in the assay with OVCAR-4 ovarian; 101% in the assay with SK-OV-3 ovarian; 99.2% in the assay with IGROV1 ovarian. Further, the growth was 110% with OVCAR-3 ovarian, 106% in the assay on HS 578T breast, 103% with NCI/ADR-RES ovarian and 95% in the assay on T-47D breast.
In the case of `COc1ccc(-c2nc3sc(-c4ccccc4)c(-c4ccccc4)n3c2/C=C/C(=O)c2ccccn2)cc1`, the growth in the assay with RPMI-8226 leukemia was 45.7%; in the assay on OVCAR-8 ovarian, 67.9%; in the assay on OVCAR-5 ovarian, 115%; in the assay on OVCAR-4 ovarian, 43.7%; with SK-OV-3 ovarian, 103%; in the assay on IGROV1 ovarian, 82.6%. Moreover, the growth was 81.3% with OVCAR-3 ovarian, 80.6% with HS 578T breast, 85.9% in the assay with NCI/ADR-RES ovarian and 63.9% in the assay on T-47D breast.
In the case of `O=C(Nc1ccncc1)C(=O)c1cn(S(=O)(=O)c2ccc(F)cc2)c2ccccc12`, the growth in the assay on RPMI-8226 leukemia is 15.5%; in the assay on OVCAR-8 ovarian it was 30%; in the assay on OVCAR-5 ovarian it was 72.4%; with OVCAR-4 ovarian, 66.9%; in the assay with SK-OV-3 ovarian it was 91.2%; with IGROV1 ovarian, 26.8%. The growth is -21.9% (active) in the assay with OVCAR-3 ovarian, 50.4% in the assay on HS 578T breast, 2.06% (active) in the assay on NCI/ADR-RES ovarian and 52.5% in the assay with T-47D breast.
